Screening data as filed in PubChem BioAssay.
The list is not random: actives were taken first. Their share in the collection is about 2.1%.
ClpP mod: qHTS Assay for Activators of ClpP; AID 651965, 2013; purified B. subtilis ClpP, FRET peptide cleavage, 20 min; Potency, µM (doses to about 57.5 µM), inactives show top-dose activity change, negative = active; actives 1.9% (n = 340,000); active = well fitted falling curve with a large enough effect; inconclusive = small, poorly fitted or top-dose-only effect; inactive = no such curve, though single readings can be large or run the other way; also: potency is read from the fitted curve at half-maximal effect; the source files actives as falling curves though it sought activators and does not explain the sign; nearly all actives have a fitted effect of over 65% in size
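FRET quenching reversal measured ClpP activation: 10 microg/mL B. subtilis ClpP at pH 8 with the FRET-FV decapeptide, read at 430 nm after 320 nm excitation. The 20-min minus 0-min signal was scaled between DMSO/no-enzyme wells and ADEP (5.8 microM final).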
B2AR arrestin: recruits beta-arrestin to the human beta2-adrenergic receptor; Potency, µM (titrated, usually from 46.1 µM), without a hit: top-dose activation, usual class: activators; beta-arrestin recruitment to beta2AR, cell-based reporter; P07550; actives 0.02% (n = 330,000);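 also: potency is read from the fitted curve at half-maximal effect; 0% = DMSO controls and full agonism = EC100 isoproterenol or metaproterenol; nearly all actives have a fitted effect of over 65% in size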
Target sequence (P07550 whole entry, looked up): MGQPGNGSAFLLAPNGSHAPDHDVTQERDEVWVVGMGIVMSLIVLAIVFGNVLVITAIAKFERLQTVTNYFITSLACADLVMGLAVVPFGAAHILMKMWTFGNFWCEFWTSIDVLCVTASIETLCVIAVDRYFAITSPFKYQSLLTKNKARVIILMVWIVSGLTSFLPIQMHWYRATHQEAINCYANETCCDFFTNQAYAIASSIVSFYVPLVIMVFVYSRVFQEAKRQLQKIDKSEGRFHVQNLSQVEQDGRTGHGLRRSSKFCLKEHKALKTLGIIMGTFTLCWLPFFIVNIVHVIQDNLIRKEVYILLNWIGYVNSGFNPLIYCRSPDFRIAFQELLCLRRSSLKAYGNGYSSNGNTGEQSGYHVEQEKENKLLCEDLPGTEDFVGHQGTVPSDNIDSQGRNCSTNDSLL
p53 reactivation: re-activators of mutant p53; H1299 p53-A138V BP100-luciferase reporter, luminescence, 24 h; Potency, µM (top dose mostly 92.2 µM), inactives show top-dose activity change, positive = activation, hits mostly activators; actives 0.063% (n = 320,000); also: potency is read from the fitted curve at half-maximal effect; % of control where 0% means no effect; nearly all actives have a fitted effect of over 45% in size
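H1299 (p53-null), stable ts p53-A138V + BP100-Luc; 1000 cells/well, Opti-MEM/10% FBS; cpd 4 pt, 1:5; 24 h, 37 deg C, 5% CO2; detection reagent 10 min RT; luminescence.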
Mito fusion act: mitochondrial division inhibition or fusion activation; S. cerevisiae fusion-defective mutant growth rescue, CellTiterGlo 48 h; actives 0.23% (n = 320,000); Potency, µM (top dose mostly 46.1 µM), for inactives: at the highest dose growth rescue (activation), most hits filed as activators; AID 485298; also: potency is read from the fitted curve at half-maximal effect; % of control where 0% means no effect; nearly all actives have a fitted effect of over 45% in size
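Read-out: ATP-based luminescence (CellTiterGlo, 10 min ambient) reporting growth of fusion-defective ts yeast after 48 hours at 37C on glycerol/ethanol YPEG medium in the presence of compound.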
Giardia kill: Giardia lamblia killing; Giardia lamblia trophozoite viability; activity change, % at 7.66 µM, hits read low; actives 0.15% (n = 340,000); AID 540267; in the data active = activity change below about -80%; inconclusive = between about -30% and that limit;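 also: parasites exposed to compound for two days anaerobically before the ATP read; % is scaled to controls: 0 for no effect and ±100 for the full control effect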
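Killing of trophozoites was scored by loss of ATP luminescence after a 48 hrs anaerobic exposure to compounds at 37 deg C, using 100 cells per well.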
uPA surface inh: inhibitors of cell surface uPA generation; cell surface uPA generation assay, qHTS; Potency, µM (top dose mostly 38.3 µM), inactives show at the highest dose activity change, negative = inhibition, most hits filed as inhibitors; actives 0.31% (n = 330,000); AID 540303; active = well fitted inhibition curve with a large enough effect; inconclusive = small, poorly fitted or top-dose-only effect; inactive = no such curve, though single readings can be large or run the other way; tested in mouse RAW 264.7 cells; also: potency is read from the fitted curve at half-maximal effect; % is scaled to controls: 0 for no effect and ±100 for the full control effect; nearly all actives have a fitted effect of over 55% in size
* marks the source's active call; other numbers are inactive results; ? = inconclusive; / = not tested or not shown. Unless noted, calls follow the shape of the dose curve; as a rule, active = well fitted curve in the direction sought with a large enough effect; inconclusive = small, poorly fitted or top-dose-only effect, or another doubt; inactive = no such curve, though single readings can be large; an effect the other way counts as inactive or inconclusive.

SMILES	ClpP mod	B2AR arrestin	p53 reactivation	Mito fusion act	Giardia kill	uPA surface inh
CCOC(=O)NN1C(=O)c2ccccc2NC1c1ccc(OC)cc1 (configuration not stated)	32µM*	-1%	0%	0%	-7	-2%
O=C(CN1CCN(S(=O)(=O)c2ccc(F)cc2)CC1)Nc1cccc(C(F)(F)F)c1	28µM*	0%	3%	10%	?	-5%
COc1ccc(NS(=O)(=O)c2ccc3oc(=O)c4[nH]c(=O)c(=O)n(C)c4c3c2)cc1	20µM*	0%	9%	-8%	3	27%
Cc1ccccc1Cn1ccc(NC(=O)CCSc2nc(-c3ccco3)cc(C(F)(F)F)n2)n1	28µM*	0%	2%	-13%	-16	11%
CCOC(=O)c1cccc(NC(=O)c2oc3c(c2C)-c2nn(CC)cc2CC3)c1	-27%	/	/	/	/	/
Cn1c(=O)cc(SCC(=O)N2CCCC2)c2ccccc21	28µM*	0%	-8%	2%	-4	-2%
COc1cc(Cl)cc(/C=C/c2ccc3ccccc3n2)c1OC(C)=O	25µM*	-2%	?	8%	0	-11%
COc1cccc(NC(=O)CN(C)C(=O)Cc2cccc3ccccc23)c1	-1%	0%	3%	5%	3	6%
COc1ccc(-c2nc3ccccc3[nH]2)cc1	25µM*	0%	8%	-11%	?	?
O=S1(=O)CCOC[C@H](c2ccccc2)N1Cc1ccc(Cl)cc1Cl	-1%	/	/	/	/	/
CN1c2ccccc2-c2nc3ccccc3n2C1c1ccncc1 (configuration not stated)	20µM*	0%	-10%	1%	0	6%
Cc1nc2cc(-c3ccc(Cl)cc3)nn2c(NCCN(C)C)c1C	/	0%	17%	21%	-96*	1%
COc1ccc(-n2nc3cc(C)c(NC(=O)c4ccc(-c5ccc(Cl)cc5)o4)cc3n2)cc1	-12%	/	/	/	/	/
CSc1ccc(CNc2cccc3ccccc23)cc1	28µM*	0%	11%	13%	11	16%
O=c1c2ccccc2nc2n1CCN2	16µM*	0%	12%	-4%	2	-1%
CCN(CC)c1ccc2c(C)c(CN3CCOCC3)c(=O)oc2c1	28µM*	0%	37%	2%	5	0%
COc1ccc(C2Nc3ccccc3C(=O)N2c2ccc(C)cc2)cc1Cn1nnc2ccccc21 (configuration not stated)	32µM*	0%	47%	2%	2	-10%
COc1ccc(N2CCCC2)c(NC(=O)c2ccc([N+](=O)[O-])o2)c1	-10%	0%	?	0%	-86*	/
CCN1CCn2c3c(c4cc(C)ccc42)CCCC31 (configuration not stated)	28µM*	0%	12%	-8%	-21	9%
CCOc1ccc2[nH]c(=O)c(CN(CCN3CCCC3)C(=S)Nc3ccccc3OCC)cc2c1	2%	4%	3%	-3%	9	-27%
COc1ccccc1NC(=O)c1sc2nc(-c3ccco3)ccc2c1N	3%	0%	4%	12%	-3	2%
CCc1ccccc1NC(=O)C1CCN(S(=O)(=O)c2ccc3[nH]c(=O)ccc3c2)CC1	-14%	/	/	/	/	/
CCC(CO)NC(=O)C(=O)Nc1c2c(nn1-c1ccc(F)cc1)CSC2 (configuration not stated)	0%	/	/	/	/	/
COc1ccc(NC(=O)CN2CCCN(Cc3ccc(Cl)cc3)S2(=O)=O)cc1Cl	-4%	/	/	/	/	/
CCC(Oc1ccccc1)C(=O)Nc1nnc(C)s1 (configuration not stated)	0%	0%	-5%	4%	7	1%
COc1ccc(C[C@@H]2C(=O)N[C@H](C)C(=O)N(C)[C@@H]3Cc4ccc(cc4)Oc4cc(ccc4O)C[C@H](C(=O)N[C@@H](C)C(=O)N[C@H](C)C(=O)N2C)N(C)C3=O)cc1	-7%	/	/	/	/	/
Cc1nc2c(Br)c3nc(C(F)(F)F)[nH]c3c(Br)c2[nH]1	0%	0%	-1%	-2%	13	5%
CC1C(=O)N(Cc2cn(CCC3OCCCO3)nn2)CCS(=O)(=O)N1Cc1ccc(-c2ccc(Cl)c(Cl)c2)cc1 (configuration not stated)	0%	/	/	/	/	/
CC(=O)c1ccc(-c2ccc(C(=O)NCC(c3ccc(F)cc3)N3CCOCC3)o2)cc1 (configuration not stated)	-1%	0%	9%	1%	1	4%
